PubChem BioAssay (NCATS)
Calls of active or inactive are those of the source. Calls follow the shape of the dose curve; as a rule, active = well fitted activation curve with a large enough effect; inconclusive = small, poorly fitted or top-dose-only effect; inactive = flat fitted curve, though single readings scatter.

Experiment: Confirmation and Secondary Assay for Modulators of Hemoglobin Beta Chain Splicing at IVS2 654 locus (AID 910);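 also: HeLa cells stably carrying EGFP split by mutant beta-globin IVS2-654 intron; per-well total GFP intensity by laser scanning cytometry after 2-day treatment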
Conditions: HeLa EGFP-654 splicing reporter, GFP fluorescence, 48 h; series mostly up to 46.1 µM
In short: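 Readout: per-well total peak green fluorescence (488 nm ex, 500–520 nm em) from objects 5–250 µm, reflecting correct splicing of an EGFP-654 reporter. Compounds were applied for 2 days at 37 °C to overnight-plated HeLa EGFP-654 cells; controls were DMSO and 500 nM IVS2-654 PNA.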

outcome, inactive:
CNC(=O)Oc1ccc2c(c1)[C@@]1(C)CCN(C)C1N2C (stereo partly drawn)
C[C@]12CCC3c4ccc(O)cc4CCC3C1CCC2OC(=O)CCC1CCCC1 (stereo partly drawn)
NC(=O)c1cc[n+](CC2=C(C(=O)O)N3C(=O)C(NC(=O)C(c4ccccc4)S(=O)(=O)[O-])C3SC2)cc1 (stereo not drawn)
CSCCC(NC=O)C(=O)NC(CC(C)C)C(=O)NC(Cc1ccccc1)C(=O)O (stereo not drawn)
NC(C(=O)O)C(O)C(=O)O (stereo not drawn)
COc1ccc(/C=C/C(=O)c2cc(O)ccc2O)cc1
C=CCCCCCCCCCCCC(O)CC(O)COC(C)=O (stereo not drawn) (tested in a mixture with another compound)

Experiment: Confirmation and Secondary Assay for Modulators of Hemoglobin Beta Chain Splicing at IVS2 705 locus (AID 930);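 also: HeLa cells stably expressing the EGFP-705 splicing reporter; GFP fluorescence per well restored by corrected splicing of the IVS2-705 intron in EGFP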
Conditions: HeLa EGFP-705 splicing reporter, GFP fluorescence, 48 h; series mostly up to 46.1 µM
In short: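 Per-well GFP, captured at 1 x 8 µm resolution with 488 nm excitation, served as the read-out for HeLa EGFP-705 cells incubated 2 days with test compound versus DMSO.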

outcome, inactive:
CNC(=O)Oc1ccc2c(c1)[C@@]1(C)CCN(C)C1N2C (stereo partly drawn)
C[C@]12CCC3c4ccc(O)cc4CCC3C1CCC2OC(=O)CCC1CCCC1 (stereo partly drawn)
NC(=O)c1cc[n+](CC2=C(C(=O)O)N3C(=O)C(NC(=O)C(c4ccccc4)S(=O)(=O)[O-])C3SC2)cc1 (stereo not drawn)
NC(C(=O)O)C(O)C(=O)O (stereo not drawn)
COc1ccc(/C=C/C(=O)c2cc(O)ccc2O)cc1
C=CCCCCCCCCCCCC(O)CC(O)COC(C)=O (stereo not drawn) (tested in a mixture with another compound)
